The assay deals with HCoV-OC43. Also noted: species or system RD. The note with it: 24 h, 10 µM; inhibitor.
`Cc1c([C@H](C)[C@@H]2NC[C@@H](C)C[C@H]2O)ccc2c1C[C@H]1[C@H]2CC=C2C[C@@H](O)CC[C@@]21C` [Veratramine, veratramine]: the “OC43 Inhibition rate” value stood at 77.2.

As to `C=C1C(=O)O[C@@H]2[C@H]3O[C@]3(C)CC/C=C(\C)CC[C@@H]12` [Parthenolide], the “OC43 Inhibition rate” value came out at 36.9.

In the case of `CC1=C[C@]23C(=O)[C@@H](C=C(COC(=O)c4ccccc4)[C@@H](O)[C@]2(O)[C@H]1OC(=O)c1ccccc1)[C@H]1[C@@H](C[C@H]3C)C1(C)C` [Ingenol 3,20-dibenzoate, ingenol 3,20-dibenzoate], the “OC43 Inhibition rate” value was 82.9.

These data come from paper PMC12431657, “Discovery and mechanistic insights of dibenzoylmethane as a broad spectrum inhibitor of coronavirus” (PLOS Pathogens, 2025).
